The text below walks through data of PubChem BioAssay (NCATS).

Records with an inconclusive call do not appear. Unmarked numbers belong to inactive results. Calls follow the shape of the dose curve; as a rule, active = well fitted activation curve with a large enough effect; inconclusive = small, poorly fitted or top-dose-only effect, or effect the other way; inactive = flat fitted curve, though single readings scatter.
% is scaled to controls: 0 for no effect and ±100 for the full control effect.

The assay in a line: qHTS Assay for Identification of Small Molecule Agonists for Thrombopoietin (TPO) Signaling Pathway (AID 917). The following applies: TPO signaling pathway reporter cells, agonist qHTS, stimulated with TPO at its EC50; series mostly up to 38.5 µM; activity, positive = activation: at the top concentration. The protocol: NIH Molecular Libraries Screening Centers Network [MLSCN]
NIH Chemical Genomics Center [NCGC]
The thrombopoietin (TPO) signaling pathway was assayed in murine Ba/F3 cells stably transfected with the human TPO receptor and a luciferase reporter gene controlled by the Glycoprotein IIb promoter (provided by Axxam). BaF3 cells are an IL-3-dependent pro B cell line that upon TPO stimulation, undergo cell division and induce the megakaryocyte marker, Glycoprotein IIb. The assay was screened at the EC50 of TPO (26 pM) to identify activators of the pathway.
NCGC Assay Protocol Summary:
Cells were maintained at 37 C and 5% CO2in RPMI with 10% fetal bovine serum, 0.5 ng/mL murine IL-3, 100U/ml penicillin and 100 ug/ml streptomycin. Prior to plating, cells were incubated overnight in medium without IL-3. Cells were plated at 250 cells/5uL/well into white solid 1536-well plates, 23 nL of compounds were delivered by a pin tool, and 1 uL of TPO (26 pM final concentration in IL-3 deficient medium) was added. Following 24 hrs of incubation at 37 C and 5% CO2, 4 uL of Steadylite detector mix (PerkinElmer) was added, the plates incubated at room temperature for 10 min and luminescence was measured for 10 s and 2X binning by a ViewLux detector (Perkin Elmer).
`CCN1CCc2nc(N)oc2CC1`: the “activity, positive = activation” value was 6.3%.
In the case of `CCN(CC)CCNC(=O)c1cc(S(C)(=O)=O)ccc1OC` it was -9.92%.
With `CN1CCN(CC(=O)N2c3ccccc3C(=O)Nc3cccnc32)CC1` the figure was -19.3%.
In the case of `OCCN1CCN(CCCN2c3ccccc3C=Cc3ccccc32)CC1` it was -27.8%.
For `CC(=O)Nc1nnc(S(N)(=O)=O)s1`, the “activity, positive = activation” value was 4.14%.
With `CN=C(NC#N)NCCSCc1nc[nH]c1C`, the “activity, positive = activation” value was -18.6%.
Regarding `Cc1nc2c([nH]1)c(=O)n(C)c(=O)n2Cc1ccco1`, the “activity, positive = activation” value was -25.1%.
With `C(=C\c1ccccc1)/CN1CCN(C(c2ccccc2)c2ccccc2)CC1` the figure was -15.7%; with `Cc1ccc(=O)n(-c2ccccc2)c1`, -2.5%; with `c1cnc(N2CCN(Cc3ccc4c(c3)OCO4)CC2)nc1`, 0.275%.
With `O=C(CCNNC(=O)c1ccncc1)NCc1ccccc1` the figure was -4.1%; with `CC1=C(C)C(=O)C(CCCCC#CCCCC#CCO)=C(C)C1=O`, -28%; with `CC1=NS(=O)(=O)c2cc(Cl)ccc2N1`, 12.3%.
Turning to `CCN(CC)CCOCCOC(=O)C1(c2ccccc2)CCCC1`, the “activity, positive = activation” value was -13.2%.
With `Cc1scc2c1N(C(=O)CN1CCN(C)CC1)c1ccccc1NC2=O` the figure was 2.2%; with `CCO/C([O-])=N/c1c[n+](N2CCOCC2)no1`, -12.9%.
In the case of `C[N+](C)(C)CCOC(N)=O` it was -13.6%; in that of `FC(F)(F)c1ccccc1-n1ccnc1`, -7.58%.
In the case of `CCc1c(C)[nH]c2c1C(=O)C(CN1CCOCC1)CC2` (stereo not given) it was -14.2%; in that of `CN(C)C(=O)Oc1ccc[n+](C)c1`, -10.8%; in that of `CCNC(=O)N1CCN(CCCC(c2ccc(F)cc2)c2ccc(F)cc2)CC1`, -24.1%.
Consider `CCOC(=O)c1cnc2c(cnn2CC)c1NN=C(C)C`, for which the “activity, positive = activation” value was -14.2%.
With `COc1ccc(CN(CCN(C)C)c2ccccn2)cc1` the figure was -18.7%; with `O=C1CC2(CCCC2)CC(=O)N1CCCCN1CCN(c2ncccn2)CC1`, -4.91%; with `NC(=O)N1c2ccccc2C=Cc2ccccc21`, -3.96%.
For `C[C@]12CCC(=O)C=C1CC[C@@H]1[C@@H]2C(=O)C[C@@]2(C)[C@H]1CC[C@]2(O)C(=O)CO`, the “activity, positive = activation” value was -10.4%.
In the case of `CC(=O)Oc1cc(C(C)C)c(OCCN(C)C)cc1C` it was -24.7%.
Take `Cc1ccc(S(=O)(=O)NC(=O)NN2CCCCCC2)cc1`: the “activity, positive = activation” value was 0.797%.
Consider `C[C@]12C=CC(=O)C=C1CC[C@H]1[C@@H]3C[C@@H](O)[C@](O)(C(=O)CO)[C@@]3(C)C[C@H](O)[C@@]12F`, for which the “activity, positive = activation” value was -18.1%.
In the case of `CN(C)CCOC(=O)COc1ccc(Cl)cc1` it was -7.33%; in that of `CC[N+](C)(C)c1cccc(O)c1`, 5.2%; in that of `CC(C)NNC(=O)c1ccncc1`, -2.2%.
With `CSc1ccc(C(=O)c2[nH]c(=O)[nH]c2C)cc1` the figure was 1.32%.
With `CCN(CC)CCNC(=O)c1ccc(NC(C)=O)cc1` the figure was -6.18%.
With `CCn1nc(C(=O)O)c(=O)c2cc3c(cc21)OCO3`, the “activity, positive = activation” value is 0.423%.
For `Nc1nc(N)c2nc(-c3ccccc3)c(N)nc2n1`, the “activity, positive = activation” value is -19.6%.
With `COc1cc(Cc2cnc(N)nc2N)cc(OC)c1OC` the figure was -16.2%.
For the molecule `NCCCNCCSP(=O)(O)O`, the “activity, positive = activation” value was -6.02%.
With `O=C(O)CCCCCCCC(=O)O` the figure was 4.38%; with `CC(C)[N+](C)(CCOC(=O)C1c2ccccc2Oc2ccccc21)C(C)C`, -24.2%.
